Results as given in article PMC7862700, “An all-to-all approach to the identification of sequence-specific readers for epigenetic DNA modifications on cytosine”.

How the values were obtained:
Experiment in all cases: DAPPL (digital affinity profiling via proximity ligation, sequencing); 10 mM Tris-HCl pH 7.5, 50 mM NaCl, 1 mM DTT, 4% glycerol, room temperature, 30 min; GST-TFs on glutathione beads, 16-mer random dsDNA library, 0.1% formaldehyde crosslink after washing; high values mean tight binding
FLI1 = biological target: T1, FLI1 (Homo sapiens, UniProt Q01543 1-452); conditions: protein: recombinant; tags: N-terminal GST; dsDNA, one strand shown
T1 sequence: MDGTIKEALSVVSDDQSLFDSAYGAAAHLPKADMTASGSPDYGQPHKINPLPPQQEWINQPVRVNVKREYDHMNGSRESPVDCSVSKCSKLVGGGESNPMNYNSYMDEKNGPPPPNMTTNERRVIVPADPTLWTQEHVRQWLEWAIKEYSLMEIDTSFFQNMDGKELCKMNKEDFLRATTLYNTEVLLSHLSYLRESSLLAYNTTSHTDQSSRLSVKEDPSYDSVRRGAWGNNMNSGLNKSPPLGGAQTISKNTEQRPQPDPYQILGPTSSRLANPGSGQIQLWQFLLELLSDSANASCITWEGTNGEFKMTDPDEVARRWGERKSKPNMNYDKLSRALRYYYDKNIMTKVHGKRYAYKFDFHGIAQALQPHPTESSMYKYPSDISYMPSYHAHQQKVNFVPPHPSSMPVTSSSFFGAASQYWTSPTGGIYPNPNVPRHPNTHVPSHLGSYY
In short: (§1)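 After expression in yeast as GST fusions, human transcription factors were bound to glutathione beads, DNA-barcoded and mixed with a tag-only sample. The pools were incubated with 200 nmole of a 16-mer random double-stranded DNA library in Tris/NaCl/DTT/glycerol buffer (30 min, room temperature), washed and crosslinked with 0.1% formaldehyde. Proximity ligation with BsaI/T4 ligase ran for 1 h at 37 °C, before PCR amplification and sequencing on an Illumina NextSeq500. Binding signal is a hexamer's read frequency for a factor divided by its frequency for the tag-only sample.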

ELK1 = biological target: T2, ELK1 (Homo sapiens, UniProt P19419 1-428); conditions: protein: recombinant; tags: N-terminal GST; dsDNA, one strand shown
T2 sequence: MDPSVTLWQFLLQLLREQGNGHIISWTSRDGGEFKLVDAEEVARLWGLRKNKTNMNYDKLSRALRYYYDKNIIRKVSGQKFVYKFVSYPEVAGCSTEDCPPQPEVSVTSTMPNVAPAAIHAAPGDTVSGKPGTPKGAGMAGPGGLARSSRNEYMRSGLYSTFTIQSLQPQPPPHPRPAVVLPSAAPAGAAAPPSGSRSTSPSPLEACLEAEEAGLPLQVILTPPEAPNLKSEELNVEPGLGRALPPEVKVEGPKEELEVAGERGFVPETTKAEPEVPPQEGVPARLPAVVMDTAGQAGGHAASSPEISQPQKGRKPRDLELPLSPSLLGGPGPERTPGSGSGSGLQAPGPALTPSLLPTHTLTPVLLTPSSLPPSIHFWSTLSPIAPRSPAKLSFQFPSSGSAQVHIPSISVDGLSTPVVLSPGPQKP
In short: as §1

GABPA = biological target: T3, GABPA (Homo sapiens, UniProt Q06546 1-454); conditions: protein: recombinant; tags: N-terminal GST; dsDNA, one strand shown
T3 sequence: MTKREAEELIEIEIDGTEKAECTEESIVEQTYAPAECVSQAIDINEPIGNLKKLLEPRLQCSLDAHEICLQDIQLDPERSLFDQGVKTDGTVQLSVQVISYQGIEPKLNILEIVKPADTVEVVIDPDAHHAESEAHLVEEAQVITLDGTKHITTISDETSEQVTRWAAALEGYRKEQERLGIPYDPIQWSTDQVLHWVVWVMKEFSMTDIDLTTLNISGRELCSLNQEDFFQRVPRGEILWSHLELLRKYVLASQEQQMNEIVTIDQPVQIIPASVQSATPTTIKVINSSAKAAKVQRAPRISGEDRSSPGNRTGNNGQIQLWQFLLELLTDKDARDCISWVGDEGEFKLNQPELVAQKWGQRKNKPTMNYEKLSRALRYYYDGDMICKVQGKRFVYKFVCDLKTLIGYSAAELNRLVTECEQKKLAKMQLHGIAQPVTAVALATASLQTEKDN
In short: as §1

ERG = biological target: T4, ERG (Homo sapiens, UniProt P11308 1-479); conditions: protein: recombinant; tags: N-terminal GST; dsDNA, one strand shown
T4 sequence: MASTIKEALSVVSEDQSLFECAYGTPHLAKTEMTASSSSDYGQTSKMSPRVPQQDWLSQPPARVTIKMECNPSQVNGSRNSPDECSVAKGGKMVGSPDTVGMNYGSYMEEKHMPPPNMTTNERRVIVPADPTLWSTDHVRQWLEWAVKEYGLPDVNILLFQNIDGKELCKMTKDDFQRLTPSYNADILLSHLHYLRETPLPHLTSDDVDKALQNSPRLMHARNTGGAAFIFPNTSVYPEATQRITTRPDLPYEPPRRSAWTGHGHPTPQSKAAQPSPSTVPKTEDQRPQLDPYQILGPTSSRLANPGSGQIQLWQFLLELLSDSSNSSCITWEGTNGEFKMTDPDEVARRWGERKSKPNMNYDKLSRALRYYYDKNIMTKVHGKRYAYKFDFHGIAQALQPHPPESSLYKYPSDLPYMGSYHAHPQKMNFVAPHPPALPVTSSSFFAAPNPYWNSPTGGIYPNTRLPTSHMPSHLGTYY
In short: as §1

ELF1 = ELF1 (Homo sapiens, UniProt P32519 1-619); conditions: protein: recombinant; tags: N-terminal GST; dsDNA, one strand shown
In short: as §1

EHF = biological target: T5, EHF (Homo sapiens, UniProt Q9NZC4 1-300); conditions: protein: recombinant; tags: N-terminal GST; dsDNA, one strand shown
T5 sequence: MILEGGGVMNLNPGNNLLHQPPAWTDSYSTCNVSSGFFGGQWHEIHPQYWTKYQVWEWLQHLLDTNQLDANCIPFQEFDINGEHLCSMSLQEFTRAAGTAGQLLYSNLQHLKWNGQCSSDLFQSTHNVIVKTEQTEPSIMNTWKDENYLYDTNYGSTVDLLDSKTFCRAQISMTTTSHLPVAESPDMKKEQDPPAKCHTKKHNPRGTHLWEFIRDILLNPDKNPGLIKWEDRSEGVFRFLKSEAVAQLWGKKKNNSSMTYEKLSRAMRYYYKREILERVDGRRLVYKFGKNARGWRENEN
In short: as §1

SPI1 = SPI1 (Homo sapiens, UniProt P17947 1-270); conditions: protein: recombinant; tags: N-terminal GST; dsDNA, one strand shown
In short: as §1

SPIB = SPIB (Homo sapiens, UniProt Q01892 1-262); conditions: protein: recombinant; tags: N-terminal GST; dsDNA, one strand shown
In short: as §1

ELK3 = biological target: T6, ELK3 (Homo sapiens, UniProt P41970 1-407); conditions: protein: recombinant; tags: N-terminal GST; dsDNA, one strand shown
T6 sequence: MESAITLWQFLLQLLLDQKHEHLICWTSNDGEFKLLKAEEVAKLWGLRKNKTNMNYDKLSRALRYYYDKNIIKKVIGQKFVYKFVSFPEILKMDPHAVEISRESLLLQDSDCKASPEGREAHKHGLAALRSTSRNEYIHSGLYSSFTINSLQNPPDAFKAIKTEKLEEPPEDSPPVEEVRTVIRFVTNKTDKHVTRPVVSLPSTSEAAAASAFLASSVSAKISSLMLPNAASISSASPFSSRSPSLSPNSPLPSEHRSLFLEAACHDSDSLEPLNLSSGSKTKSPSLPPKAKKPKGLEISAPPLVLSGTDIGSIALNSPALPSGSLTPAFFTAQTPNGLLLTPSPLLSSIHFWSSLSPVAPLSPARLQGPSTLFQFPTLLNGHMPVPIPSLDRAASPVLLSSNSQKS
In short: as §1

FEV = biological target: T7, FEV (Homo sapiens, UniProt Q99581 1-238); conditions: protein: recombinant; tags: N-terminal GST; dsDNA, one strand shown
T7 sequence: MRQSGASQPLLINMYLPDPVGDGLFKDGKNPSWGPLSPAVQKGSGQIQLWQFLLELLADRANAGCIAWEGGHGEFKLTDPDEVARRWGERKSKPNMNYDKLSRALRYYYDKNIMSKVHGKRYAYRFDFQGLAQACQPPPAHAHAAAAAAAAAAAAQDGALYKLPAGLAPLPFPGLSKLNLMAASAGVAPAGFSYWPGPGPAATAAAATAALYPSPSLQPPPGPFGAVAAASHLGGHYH
In short: as §1

ETV5 = ETV5 (Homo sapiens, UniProt P41161 1-510); conditions: protein: recombinant; tags: N-terminal GST; dsDNA, one strand shown
In short: as §1

HSF1 = HSF1 (Homo sapiens, UniProt Q00613 1-529); conditions: protein: recombinant; tags: N-terminal GST; chain copies: 3; dsDNA, one strand shown
In short: as §1

SPIC = biological target: T8, SPIC (Homo sapiens, UniProt Q8N5J4 1-248); conditions: protein: recombinant; tags: N-terminal GST; dsDNA, one strand shown
T8 sequence: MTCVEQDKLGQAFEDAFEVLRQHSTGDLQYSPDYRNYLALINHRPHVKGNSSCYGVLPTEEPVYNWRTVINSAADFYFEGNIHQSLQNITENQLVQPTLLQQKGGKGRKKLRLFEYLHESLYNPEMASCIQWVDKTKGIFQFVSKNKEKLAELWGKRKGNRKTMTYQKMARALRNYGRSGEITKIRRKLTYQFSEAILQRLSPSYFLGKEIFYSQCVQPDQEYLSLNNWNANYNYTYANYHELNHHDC
In short: as §1

ELF4 = ELF4 (Homo sapiens, UniProt Q99607 1-663); conditions: protein: recombinant; tags: N-terminal GST; dsDNA, one strand shown
In short: as §1

ELK4 = biological target: T9, ELK4 (Homo sapiens, UniProt P28324-2 1-405); conditions: protein: recombinant; tags: N-terminal GST; dsDNA, one strand shown
T9 sequence: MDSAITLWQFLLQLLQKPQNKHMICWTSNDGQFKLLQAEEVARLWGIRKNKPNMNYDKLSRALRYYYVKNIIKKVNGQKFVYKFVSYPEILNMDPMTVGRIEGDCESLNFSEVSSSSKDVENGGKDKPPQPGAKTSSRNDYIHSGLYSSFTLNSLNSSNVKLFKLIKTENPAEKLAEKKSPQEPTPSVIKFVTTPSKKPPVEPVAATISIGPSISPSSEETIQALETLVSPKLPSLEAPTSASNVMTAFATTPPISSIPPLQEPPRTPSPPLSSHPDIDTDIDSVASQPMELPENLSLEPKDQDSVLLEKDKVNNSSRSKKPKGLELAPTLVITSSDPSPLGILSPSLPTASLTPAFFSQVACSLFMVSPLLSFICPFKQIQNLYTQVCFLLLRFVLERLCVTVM
In short: as §1

ETV2 = biological target: T10, ETV2 (Homo sapiens, UniProt O00321 1-342); conditions: protein: recombinant; tags: N-terminal GST; dsDNA, one strand shown
T10 sequence: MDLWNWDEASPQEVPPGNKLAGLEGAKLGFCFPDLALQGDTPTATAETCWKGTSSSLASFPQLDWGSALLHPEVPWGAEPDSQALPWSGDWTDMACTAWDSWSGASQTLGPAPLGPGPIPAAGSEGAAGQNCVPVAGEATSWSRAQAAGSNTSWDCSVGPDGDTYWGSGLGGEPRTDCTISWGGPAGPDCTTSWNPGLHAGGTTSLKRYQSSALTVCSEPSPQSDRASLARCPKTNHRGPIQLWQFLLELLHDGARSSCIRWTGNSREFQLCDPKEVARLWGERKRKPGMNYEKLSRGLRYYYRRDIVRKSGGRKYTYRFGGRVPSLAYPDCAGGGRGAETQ
In short: as §1

ELF3 = biological target: T11, ELF3 (Homo sapiens, UniProt P78545 1-371); conditions: protein: recombinant; tags: N-terminal GST; dsDNA, one strand shown
T11 sequence: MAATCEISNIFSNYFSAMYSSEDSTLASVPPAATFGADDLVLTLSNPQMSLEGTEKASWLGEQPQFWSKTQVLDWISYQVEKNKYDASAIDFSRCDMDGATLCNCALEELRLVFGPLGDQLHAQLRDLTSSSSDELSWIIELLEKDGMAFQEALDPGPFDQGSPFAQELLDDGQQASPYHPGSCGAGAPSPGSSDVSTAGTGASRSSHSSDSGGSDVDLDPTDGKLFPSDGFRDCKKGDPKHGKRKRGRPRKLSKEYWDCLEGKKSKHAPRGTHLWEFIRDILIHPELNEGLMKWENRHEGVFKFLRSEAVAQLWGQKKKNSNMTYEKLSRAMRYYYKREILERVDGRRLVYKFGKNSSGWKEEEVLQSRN
In short: as §1

CRX = CRX (Homo sapiens, UniProt O43186 1-299); conditions: protein: recombinant; tags: N-terminal GST; dsDNA, one strand shown
In short: as §1

ETV1 = ETV1 (Homo sapiens, UniProt P50549 1-477); conditions: protein: recombinant; tags: N-terminal GST; dsDNA, one strand shown
In short: as §1

SPIB, sequence (Q01892 whole entry): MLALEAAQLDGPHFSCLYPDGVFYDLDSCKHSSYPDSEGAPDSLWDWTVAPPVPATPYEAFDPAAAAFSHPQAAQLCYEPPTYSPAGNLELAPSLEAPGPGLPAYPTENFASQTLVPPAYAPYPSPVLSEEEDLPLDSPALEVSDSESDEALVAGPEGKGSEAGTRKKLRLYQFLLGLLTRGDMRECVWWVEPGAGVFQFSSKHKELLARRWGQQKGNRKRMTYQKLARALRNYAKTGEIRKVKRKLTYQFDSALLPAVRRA
ELF4, sequence (Q99607 whole entry): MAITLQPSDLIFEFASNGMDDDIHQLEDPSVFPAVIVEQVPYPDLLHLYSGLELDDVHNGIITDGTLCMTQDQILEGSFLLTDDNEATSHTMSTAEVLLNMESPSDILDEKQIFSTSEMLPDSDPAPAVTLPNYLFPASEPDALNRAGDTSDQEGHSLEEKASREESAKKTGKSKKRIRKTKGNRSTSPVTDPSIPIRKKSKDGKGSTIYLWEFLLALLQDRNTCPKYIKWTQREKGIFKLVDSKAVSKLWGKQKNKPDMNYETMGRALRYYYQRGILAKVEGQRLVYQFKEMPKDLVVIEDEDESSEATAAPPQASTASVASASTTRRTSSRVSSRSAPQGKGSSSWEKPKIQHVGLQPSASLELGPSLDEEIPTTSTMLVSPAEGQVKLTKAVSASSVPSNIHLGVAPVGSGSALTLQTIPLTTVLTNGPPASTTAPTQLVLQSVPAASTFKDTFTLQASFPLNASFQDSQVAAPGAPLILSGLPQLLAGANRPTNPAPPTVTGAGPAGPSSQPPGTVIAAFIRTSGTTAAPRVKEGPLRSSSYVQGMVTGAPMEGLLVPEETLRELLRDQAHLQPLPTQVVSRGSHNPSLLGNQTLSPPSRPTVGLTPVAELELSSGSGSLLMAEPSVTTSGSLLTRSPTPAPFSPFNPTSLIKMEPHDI
CRX, sequence (O43186 whole entry): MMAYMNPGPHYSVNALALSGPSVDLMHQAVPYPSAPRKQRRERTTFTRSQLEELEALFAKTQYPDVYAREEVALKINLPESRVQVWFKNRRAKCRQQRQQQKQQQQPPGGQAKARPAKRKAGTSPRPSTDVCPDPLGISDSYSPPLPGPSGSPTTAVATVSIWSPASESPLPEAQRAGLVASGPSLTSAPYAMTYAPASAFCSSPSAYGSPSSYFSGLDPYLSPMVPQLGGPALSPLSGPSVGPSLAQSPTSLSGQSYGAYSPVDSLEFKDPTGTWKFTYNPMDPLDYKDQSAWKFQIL
ETV5, sequence (P41161 whole entry): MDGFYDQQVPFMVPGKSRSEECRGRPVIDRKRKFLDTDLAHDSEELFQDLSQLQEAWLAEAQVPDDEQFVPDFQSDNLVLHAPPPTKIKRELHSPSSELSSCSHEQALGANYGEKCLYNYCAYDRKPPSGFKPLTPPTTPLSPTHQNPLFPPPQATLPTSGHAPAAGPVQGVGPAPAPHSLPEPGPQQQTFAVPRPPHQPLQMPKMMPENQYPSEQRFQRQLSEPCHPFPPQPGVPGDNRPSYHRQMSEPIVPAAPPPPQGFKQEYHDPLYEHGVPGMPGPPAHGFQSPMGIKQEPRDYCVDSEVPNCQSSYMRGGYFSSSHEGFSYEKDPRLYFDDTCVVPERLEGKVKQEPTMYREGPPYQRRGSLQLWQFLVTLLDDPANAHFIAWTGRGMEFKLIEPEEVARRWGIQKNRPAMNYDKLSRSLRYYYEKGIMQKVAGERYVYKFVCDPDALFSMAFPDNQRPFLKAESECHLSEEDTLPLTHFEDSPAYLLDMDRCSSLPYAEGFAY
ETV1, sequence (P50549 whole entry): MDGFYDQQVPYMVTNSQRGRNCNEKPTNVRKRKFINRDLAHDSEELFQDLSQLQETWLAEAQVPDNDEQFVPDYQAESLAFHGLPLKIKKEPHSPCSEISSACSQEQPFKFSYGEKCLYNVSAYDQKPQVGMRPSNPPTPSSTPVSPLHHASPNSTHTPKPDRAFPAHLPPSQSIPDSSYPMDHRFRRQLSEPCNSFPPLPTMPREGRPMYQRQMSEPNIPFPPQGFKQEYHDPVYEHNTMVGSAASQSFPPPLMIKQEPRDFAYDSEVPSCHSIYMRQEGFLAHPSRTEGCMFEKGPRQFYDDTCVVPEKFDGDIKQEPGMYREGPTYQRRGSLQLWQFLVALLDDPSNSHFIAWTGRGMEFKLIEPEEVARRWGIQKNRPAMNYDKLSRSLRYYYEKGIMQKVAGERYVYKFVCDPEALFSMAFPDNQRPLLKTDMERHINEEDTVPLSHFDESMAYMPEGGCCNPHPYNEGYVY
HSF1, sequence (Q00613 whole entry): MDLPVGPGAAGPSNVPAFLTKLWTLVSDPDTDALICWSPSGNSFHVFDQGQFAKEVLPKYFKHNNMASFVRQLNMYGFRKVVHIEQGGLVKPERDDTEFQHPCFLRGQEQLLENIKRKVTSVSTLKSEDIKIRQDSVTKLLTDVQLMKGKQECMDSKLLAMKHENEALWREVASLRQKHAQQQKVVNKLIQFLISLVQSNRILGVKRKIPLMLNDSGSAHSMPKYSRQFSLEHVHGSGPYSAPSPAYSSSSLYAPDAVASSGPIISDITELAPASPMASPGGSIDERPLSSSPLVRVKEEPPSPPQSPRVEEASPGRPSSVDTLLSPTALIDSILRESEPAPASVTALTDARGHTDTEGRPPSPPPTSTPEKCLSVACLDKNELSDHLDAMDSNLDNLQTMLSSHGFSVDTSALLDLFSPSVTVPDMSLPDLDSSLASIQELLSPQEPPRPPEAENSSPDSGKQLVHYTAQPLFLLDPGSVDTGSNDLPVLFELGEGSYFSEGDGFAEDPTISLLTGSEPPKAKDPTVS
ELF1, sequence (P32519 whole entry): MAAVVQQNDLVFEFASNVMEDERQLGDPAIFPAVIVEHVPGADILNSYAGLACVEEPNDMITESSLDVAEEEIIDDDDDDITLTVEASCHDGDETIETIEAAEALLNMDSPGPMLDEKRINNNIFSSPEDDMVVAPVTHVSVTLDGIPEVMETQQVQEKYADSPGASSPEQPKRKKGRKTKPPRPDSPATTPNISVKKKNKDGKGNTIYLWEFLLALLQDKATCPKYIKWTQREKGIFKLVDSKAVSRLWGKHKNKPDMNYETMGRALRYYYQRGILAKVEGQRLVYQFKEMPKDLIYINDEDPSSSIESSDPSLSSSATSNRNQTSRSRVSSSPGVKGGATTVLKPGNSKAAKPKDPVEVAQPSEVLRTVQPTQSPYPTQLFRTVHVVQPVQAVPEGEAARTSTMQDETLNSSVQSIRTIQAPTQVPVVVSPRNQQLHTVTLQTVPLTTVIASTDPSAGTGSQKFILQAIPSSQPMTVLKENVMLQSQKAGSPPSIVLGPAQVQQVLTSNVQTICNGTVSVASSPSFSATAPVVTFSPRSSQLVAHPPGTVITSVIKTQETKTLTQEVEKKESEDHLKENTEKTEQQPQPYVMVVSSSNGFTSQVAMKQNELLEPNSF

## TGGTAT
FLI1
  binding signal: 1.41 fold enrichment (6-mer frequency, TF over GST control)
ELK1
  binding signal: 1.45 fold enrichment (6-mer frequency, TF over GST control)
GABPA
  binding signal: 1.29 fold enrichment (6-mer frequency, TF over GST control)
ERG
  binding signal: 1.31 fold enrichment (6-mer frequency, TF over GST control)
ELF1
  binding signal: 1.39 fold enrichment (6-mer frequency, TF over GST control)
EHF
  binding signal: 1.32 fold enrichment (6-mer frequency, TF over GST control)
SPI1
  binding signal: 1.39 fold enrichment (6-mer frequency, TF over GST control)
SPIB
  binding signal: 1.37 fold enrichment (6-mer frequency, TF over GST control)
ELK3
  binding signal: 1.24 fold enrichment (6-mer frequency, TF over GST control)
FEV
  binding signal: 1.26 fold enrichment (6-mer frequency, TF over GST control)
ETV5
  binding signal: 1.37 fold enrichment (6-mer frequency, TF over GST control)
HSF1
  binding signal: 1.35 fold enrichment (6-mer frequency, TF over GST control)
SPIC
  binding signal: 1.39 fold enrichment (6-mer frequency, TF over GST control)
ELF4
  binding signal: 1.42 fold enrichment (6-mer frequency, TF over GST control)
ELK4
  binding signal: 1.47 fold enrichment (6-mer frequency, TF over GST control)
ETV2
  binding signal: 1.33 fold enrichment (6-mer frequency, TF over GST control)
ELF3
  binding signal: 1.45 fold enrichment (6-mer frequency, TF over GST control)
CRX
  binding signal: 1.39 fold enrichment (6-mer frequency, TF over GST control)
ETV1
  binding signal: 1.37 fold enrichment (6-mer frequency, TF over GST control)
